In PubChem BioAssay AID1159580 (chemical genetic matrix, 2015):
Values joined by “and” are separate entries in the source; they are usually repeats but may differ in a detail not shown here. Equal entries are not always repeated. Out of some 5,500 compounds screened, about 2,000 (36%) were called active. Roughly 18% stayed inconclusive and do not appear here. The list shows a part of the results. A number with no mark means an inactive call. No stated cut-off is given here; in the data, active means normalized growth mostly below about 0.91 (no sharp cut-off); inconclusive means no clear call, values can overlap the other calls; inactive means mostly above about 0.92.

Assay: chemical genetic growth profiling, strain panel (AID 1159580);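 further: tested at 20 µM; growth read once vehicle control cultures reached saturation at 30 °C; 1 = growth at the plate median or of vehicle wells; lower values mean less growth of the strain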
Details: S. cerevisiae deletion strains, growth OD

Question: What does the source list for `CC1=CC(=O)c2ccccc2C1=O`?
Answer: normalized growth (locus YAL013W, strain DEP1, active compounds read low): 0.0548 (active); normalized growth (locus YAL021C, strain ccr4, active compounds read low): 1.02; normalized growth (locus YAL026C, strain drs2, active compounds read low): 0.903 (active); normalized growth (locus YAL030W, strain snc1, active compounds read low): 1.02; normalized growth (locus YBL061C, strain skt5, active compounds read low): 1.03; normalized growth (locus YBR009C, strain hhf1, active compounds read low): 0.757 (active); normalized growth (locus YBR021W, strain FUR4, active compounds read low): 0.0857 (active); normalized growth (locus YBR023C, strain chs3, active compounds read low): 0.999; normalized growth (locus YBR171W, strain sec66, active compounds read low): 1.03; normalized growth (locus YBR229C, strain ROT2, active compounds read low): 0.076 (active); normalized growth (locus YBR231C, strain swc5, active compounds read low): 0.955; normalized growth (locus YBR279W, strain paf1, active compounds read low): 0.971; normalized growth (locus YCL011C, strain gbp2, active compounds read low): 0.864 (active); normalized growth (locus YCL016C, strain dcc1, active compounds read low): 0.933; normalized growth (locus YCL029C, strain bik1, active compounds read low): 0.0624 (active); normalized growth (locus YCL061C, strain MRC1, active compounds read low): 0.932; normalized growth (locus YCL069W, strain vba3, active compounds read low): 0.967; normalized growth (locus YCR088W, strain abp1, active compounds read low): 1.03; normalized growth (locus YDL005C, strain med2, active compounds read low): 1.03; normalized growth (locus YDL035C, strain GPR1, active compounds read low): 0.0512 (active); normalized growth (locus YDL040C, strain nat1, active compounds read low): 1.03; normalized growth (locus YDL074C, strain BRE1, active compounds read low): 0.108 (active); normalized growth (locus YDL101C, strain DUN1, active compounds read low): 0.0567 (active); normalized growth (locus YDL134C, strain PPH21, active compounds read low): 0.046 (active); normalized growth (locus YDL185W, strain tfp1, active compounds read low): 0.0717 (active); normalized growth (locus YDL192W, strain arf1, active compounds read low): 0.0585 (active); normalized growth (locus YDR001C, strain nth1, active compounds read low): 1.04; normalized growth (locus YDR069C, strain doa4, active compounds read low): 1.03; normalized growth (locus YDR101C, strain arx1, active compounds read low): 0.0639 (active); normalized growth (locus YDR137W, strain rgp1, active compounds read low): 0.916; normalized growth (locus YDR150W, strain NUM1, active compounds read low): 0.0617 (active); normalized growth (locus YDR159W, strain sac3, active compounds read low): 0.983; normalized growth (locus YDR162C, strain NBP2, active compounds read low): 0.054 (active); normalized growth (locus YDR195W, strain ref2): 1.3 [resistant] (active); normalized growth (locus YDR297W, strain sur2, active compounds read low): 0.988; normalized growth (locus YDR318W, strain mcm21, active compounds read low): 0.0603 (active); normalized growth (locus YDR334W, strain swr1, active compounds read low): 1.01; normalized growth (locus YDR335W, strain msn5, active compounds read low): 1.01; normalized growth (locus YDR388W, active compounds read low): 0.0538 (active); normalized growth (locus YDR392W, strain spt3, active compounds read low): 0.539 (active); normalized growth (locus YDR502C, strain sam2, active compounds read low): 0.059 (active); normalized growth (locus YEL003W, strain gim4, active compounds read low): 0.938; normalized growth (locus YEL037C, strain rad23, active compounds read low): 0.994; normalized growth (locus YEL061C, strain CIN8 (second series), active compounds read low): 1.02; normalized growth (locus YEL061C, strain CIN8, active compounds read low): 0.0492 (active); normalized growth (locus YER015W, strain faa2, active compounds read low): 0.971; normalized growth (locus YER016W, strain bim1, active compounds read low): 1.02; normalized growth (locus YER110C, active compounds read low): 0.0711 (active); normalized growth (locus YER111C, strain swi4, active compounds read low): 1.02; normalized growth (locus YER155C, strain BEM2 (second series), active compounds read low): 0.993; normalized growth (locus YER155C, strain BEM2, active compounds read low): 0.076 (active); normalized growth (locus YER167W, strain BCK2, active compounds read low): 0.0494 (active); normalized growth (locus YFR010W, strain ubp6, active compounds read low): 0.989; normalized growth (locus YGL078C, strain dbp3, active compounds read low): 0.294 (active); normalized growth (locus YGL086W, strain mad1, active compounds read low): 0.0543 (active); normalized growth (locus YGL167C, strain pmr1, active compounds read low): 1.04; normalized growth (locus YGL173C, strain kem1, active compounds read low): 0.987; normalized growth (locus YGL227W, strain vid30, active compounds read low): 0.974; normalized growth (locus YGL240W, strain doc1, active compounds read low): 0.871 (active); normalized growth (locus YGL248W, strain PDE1, active compounds read low): 0.0439 (active); normalized growth (locus YGL253W, strain hxk2, active compounds read low): 0.887 (active); normalized growth (locus YGR078C, strain PAC10, active compounds read low): 0.0487 (active); normalized growth (locus YGR135W, strain pre9, active compounds read low): 0.0619 (active); normalized growth (locus YGR229C, strain SMI1, active compounds read low): 0.0566 (active); normalized growth (locus YGR252W, strain gcn5, active compounds read low): 0.168 (active); normalized growth (locus YHR013C, strain ard1, active compounds read low): 1.17 [resistant] (active); normalized growth (locus YHR027C, strain rpn1, active compounds read low): 0.997; normalized growth (locus YHR030C, strain SLT2, active compounds read low): 0.0463 (active) and 0.306 (active); normalized growth (locus YHR079C, strain IRE1 (second series), active compounds read low): 0.0572 (active); normalized growth (locus YHR079C, strain IRE1, active compounds read low): 0.291 (active); normalized growth (locus YHR094C, strain hxt1, active compounds read low): 0.0585 (active); normalized growth (locus YHR129C, strain ARP1, active compounds read low): 0.058 (active); normalized growth (locus YHR142W, strain chs7, active compounds read low): 0.838 (active); normalized growth (locus YHR200W, strain rpn10, active compounds read low): 0.0601 (active); normalized growth (locus YIL066C, strain RNR3, active compounds read low): 0.0506 (active); normalized growth (locus YIL073C, strain SPO22, active compounds read low): 0.117 (active); normalized growth (locus YIL125W, strain kgd1, active compounds read low): 0.419 (active); normalized growth (locus YIR030C, strain dcg1, active compounds read low): 0.0593 (active); normalized growth (locus YJL092W, strain hpr5, active compounds read low): 1.02; normalized growth (locus YJL095W, strain BCK1 (second series), active compounds read low): 1.02; normalized growth (locus YJL095W, strain BCK1, active compounds read low): 0.0528 (active) and 0.292 (active); normalized growth (locus YJL115W, strain asf1, active compounds read low): 1.03; normalized growth (locus YJL129C, strain trk1, active compounds read low): 1.02; normalized growth (locus YJL134W, strain LCB3, active compounds read low): 0.0458 (active); normalized growth (locus YJL154C, strain vps35, active compounds read low): 1.03; normalized growth (locus YJL164C, strain tpk1, active compounds read low): 0.934; normalized growth (locus YJL166W, strain qcr8, active compounds read low): 0.639 (active); normalized growth (locus YJL168C, strain set2, active compounds read low): 0.0804 (active); normalized growth (locus YJL187C, strain SWE1 (second series), active compounds read low): 0.0592 (active); normalized growth (locus YJR043C, strain POL32, active compounds read low): 0.0645 (active); normalized growth (locus YJR066W, strain TOR1, active compounds read low): 0.368 (active)
